# “And” between values parts separate entries of the source, which are not always exact repeats. Identical values can stand only once. About 4,000 (1%) of roughly 390,000 compounds were called active. Not shown: some 4% with an inconclusive outcome. Calls come from the whole dose curve; as a rule, active = well fitted inhibition curve with a large enough effect; inconclusive = small, poorly fitted or top-dose-only effect; inactive = no such curve, though single readings can be large or run the other way. The list comes from a sample in which actives are over-represented; it also holds similar structures and randomly drawn compounds. A call without a number means that no potency is given here. Some structures have more than one record in an assay (separate samples or runs), and their calls can disagree.
# Target: Thioredoxin reductase 1, cytoplasmic (Rattus norvegicus) (UniProt O89049)
# Test: qHTS Assay for Inhibitors of Mammalian Selenoprotein Thioredoxin Reductase 1 (TrxR1): qHTS; note: nearly all actives have a fitted effect of over 65% in size
# Settings: recombinant rTrxR1, NADPH fluorescence consumption, selenite substrate; series mostly up to 114 µM
# In short: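 Rat TrxR1 (90 nM in the dispensed reagent) was pre-reduced with 400 uM NADPH for 5 min at room temperature, then incubated with compound for 15 min. After 400 uM selenite was added, NADPH fluorescence (Ex 340/Em 450 nm) was followed for 8 min.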
# Potency is the fitted concentration of half-maximal effect.
# Thioredoxin reductase 1, cytoplasmic (Rattus norvegicus), sequence (O89049 whole entry, looked up): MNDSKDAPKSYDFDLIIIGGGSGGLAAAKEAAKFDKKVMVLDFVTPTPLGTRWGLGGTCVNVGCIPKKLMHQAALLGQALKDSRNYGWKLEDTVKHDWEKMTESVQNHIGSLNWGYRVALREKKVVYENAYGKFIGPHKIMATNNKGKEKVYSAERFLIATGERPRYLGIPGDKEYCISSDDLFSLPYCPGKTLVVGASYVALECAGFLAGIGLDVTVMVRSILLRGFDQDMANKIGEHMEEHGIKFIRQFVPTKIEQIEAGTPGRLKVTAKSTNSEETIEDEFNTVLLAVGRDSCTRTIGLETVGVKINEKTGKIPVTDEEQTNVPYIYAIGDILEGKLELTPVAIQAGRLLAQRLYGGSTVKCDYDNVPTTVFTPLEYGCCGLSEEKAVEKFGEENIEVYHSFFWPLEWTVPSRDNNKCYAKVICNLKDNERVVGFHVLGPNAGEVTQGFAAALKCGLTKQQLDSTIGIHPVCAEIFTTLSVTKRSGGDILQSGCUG
row,SMILES,Potency
1,O=C(NC(=S)Nc1ccc(Br)cc1F)C1CCCCC1,inactive
2,CCCn1c(=O)c2[nH]c(-c3ccc(OCC(=O)NCCN)cc3)nc2n(CCC)c1=O,inactive
3,CN(Cc1ccco1)S(=O)(=O)c1nnc(NC(=O)c2ccccc2)s1,inactive and 17.8 µM (active)
4,CCCCC(=O)Nc1nnc(S(=O)(=O)N(C)Cc2ccco2)s1,44.7 µM (active)
5,O=C(CSc1nnc(-c2cccnc2)n1Cc1ccco1)c1ccc(Cl)c(Cl)c1,44.7 µM (active)
6,O=C(CCn1nnc2ccccc21)OCC(=O)c1ccc([N+](=O)[O-])cc1,inactive
7,Cc1cccc(CS(=O)(=O)c2ncc(Cl)c(C(=O)Nc3ccc(F)cc3)n2)c1,7.94 µM (active)
8,CCOc1ccc(N(Cc2ccccc2)C(=O)c2nc(S(C)(=O)=O)ncc2Cl)cc1,2.24 µM (active)
9,Cc1ccccc1CN1CCC(CNC(=O)c2c(C)oc3ncnc(N4CCCCC4)c23)CC1,inactive
10,Cc1cccc(NC(=O)Cn2cc(S(=O)(=O)Cc3ccccc3Cl)c3ccccc32)c1,inactive
11,NC(=O)c1ccsc1NC(=O)c1ccco1,56.2 µM (active)
12,CC(C)(C)c1ccc(C(CC(=O)O)NS(=O)(=O)Cc2ccccc2)cc1 (configuration not stated),inactive
13,O=C(OCc1cc(Cl)ccc1OC(F)F)c1cccnc1,inactive
14,Cc1nnc(SCc2cc(=O)[nH]c(N3CCN(Cc4ccccc4)CC3)n2)s1,inactive
15,CCOC(=O)c1ccc(NC(=O)C2CC(=O)N(c3ccc(C(C)C)cc3)C2)cc1 (configuration not stated),inactive
16,O=C(Nc1nnc(C2CC(=O)N(c3ccc(Cl)cc3)C2)s1)c1ccco1 (configuration not stated),inactive
17,CCN(CC)c1ccc(/C=C/c2c(C)cnc3ccc(C)cc23)cc1,inactive
18,Cc1ccc(C)c(N2CCN(Cc3nnc(-c4ccccc4)o3)CC2)c1,inactive
19,Cc1ccc(CNC(=O)CCNS(=O)(=O)c2ccc3c(c2)oc(=O)n3C)cc1,inactive
20,CCN(CC)S(=O)(=O)c1nnc(NC(=O)COc2ccccc2Cl)s1,inactive
21,CCOC(=O)c1c(NC(=O)CCl)sc(C(=O)N(CC)CC)c1C,31.6 µM (active)
22,COc1ccc(-c2cn3c(n2)sc2cc(C(=O)Nc4ccccc4F)ccc23)cc1,inactive
23,CCOc1ccccc1CNC(=O)c1cnc2c(-c3ccc(OCC)c(OCC)c3)c(C)nn2c1C,inactive
24,Cn1c(SCC(=O)Nc2ccc(N3CCOCC3)cc2)nnc1C(F)(F)F,inactive
25,Cc1cc(C)c(NC(=O)CN2C(=O)c3cccnc3Oc3ccc(Cl)cc32)c(C)c1,inactive

row,SMILES,Potency
1,COc1ccc(OC)c(NC(=O)Cn2c(=O)n(Cc3ccccc3)c(=O)c3ccccc32)c1,inactive
2,Cc1sc(NC(=S)NC(=O)c2cccs2)nc1-c1ccc(CC(C)C)cc1,inactive
3,O=C(CSc1ccc(-c2ccco2)nn1)NCc1ccc2c(c1)OCO2,inactive
4,CC(/C=C/c1ccco1)=N/NC(=O)C1COc2ccccc2O1 (configuration not stated),56.2 µM (active)
5,CC1CN(C(=O)N2CCC(C(=O)NCc3ccco3)CC2)c2cc(Cl)ccc2O1 (configuration not stated),inactive
6,COc1ccc(-n2c(SC)nc(O)cc2=O)cc1,inactive
7,CCn1c(C)c(C)c2cc(C(=O)NCCc3cc(OC)ccc3OC)ccc21,inactive
8,COC(=O)C(CC(=O)Nc1cc(C)ccc1C)Nc1ccccc1OC (configuration not stated),inactive
9,CCCS(=O)(=O)C(=C1Nc2ccccc2N1)S(=O)(=O)CCC,inactive
10,Cc1ccc(Cl)cc1NC(=O)CSc1nccn1C,inactive
11,O=C(Cn1c(=O)n(-c2ccc(F)cc2)c(=O)c2sc3ccccc3c21)NC1CCCC1,inactive
12,O=C(O)/C(=C/c1c(C(=O)O)[nH]c2cc(Cl)cc(Cl)c12)c1ccccc1,inactive
13,O=C(NCC(c1cccnc1)N1CCc2ccccc21)c1cccc(C(F)(F)F)c1 (configuration not stated),inactive
14,Cc1ccc(CNC(=O)C2(C(F)(F)F)C/C(=C\Cc3ccccc3)CCCO2)o1 (configuration not stated),28.2 µM (active)
15,CNC(=O)c1ccc(-c2nc(CN3CCc4ccccc43)c(C)o2)cc1,inactive
16,COc1ccc(CN2C(=O)CC(Cc3ccc(C)cc3)C2=O)cc1OC (configuration not stated),inactive
17,CCOC(=O)Nc1ccc(S(=O)(=O)N(C)C(C)C)cc1,inactive
18,COc1ccc(/C=C/c2ccnc3ccccc23)cc1OC,inactive
19,CCOc1ccc(N(Cc2ccccc2)C(=O)c2nc(SCC)ncc2Cl)cc1,inactive
20,Oc1ccc(Br)cc1C1C=C(c2ccc3c(c2)OCO3)NC(c2ccc(Cl)cc2)N1 (configuration not stated),inactive
21,Cc1cc(C)nc(NNC2=CC(=O)CC(C)(C)C2)n1,14.1 µM (active)
22,CCOc1ccc(N2C(=O)CC(N(CCc3ccc(OC)c(OC)c3)C(=S)Nc3ccccc3)C2=O)cc1 (configuration not stated),inactive
23,CCCc1nc2c([nH]1)C(c1cccnc1)C(C#N)=C(N)O2 (configuration not stated),inactive
24,COc1ccc(Cl)cc1NC(=O)CSc1nc(-c2cccs2)cc(C(F)(F)F)n1,inactive
25,COC(=O)C(CC(C)C)NS(=O)(=O)c1cc(Br)ccc1Br (configuration not stated),inactive

row,SMILES,Potency
1,COc1ccc(CNC(=O)CC2Oc3ccc(C)cc3NC2=O)cc1 (configuration not stated),inactive
2,O=C(NCCCN1CCOCC1)c1ccccc1NS(=O)(=O)c1ccc(F)cc1,inactive
3,CN(N=O)c1ccc(C=C2c3ccccc3-c3ccccc32)cc1,inactive
4,C1=C(N2CCOCC2)/C(=C/c2nc3ccccc3[nH]2)CC1,15.8 µM (active)
5,COc1cc2nc(N3CCCN(C)CC3)nc(NC(C)C)c2cc1OC,inactive
6,OCCNc1ncnc2oc(-c3ccco3)c(-c3ccco3)c12,50.1 µM (active)
7,O=C(NCc1ccccc1)C(=O)NCC(c1ccco1)S(=O)(=O)c1ccc(Cl)cc1 (configuration not stated),inactive
8,O=C(CC(n1cncn1)C(Cl)(Cl)Cl)c1ccc([N+](=O)[O-])cc1 (configuration not stated),3.55 µM (active)
9,CCN1CCN(c2ccc(/C=C/c3ccnc4ccccc34)cc2)CC1,inactive
10,CCOc1cc2[nH]c(=S)n(Cc3ccc(C(=O)N4CCN(C)CC4)cc3)c(=O)c2cc1OCC,inactive
11,Cc1csc(NC(=S)Nc2cccc(Cl)c2)n1,14.1 µM (active)
12,O=C(CSc1nnc(-c2cccnc2)n1CCc1ccccc1)NCc1ccccc1,inactive
13,COc1cc(CNC(=O)c2cc3n(n2)CCCN(Cc2cccc(F)c2)C3=O)cc(OC)c1OC,inactive
14,COc1ccc(C2C(=O)N(C3CCCCCC3)CC(=O)N2CCc2ccc(Cl)cc2)cc1OC (configuration not stated),inactive
15,O=C(/C=C/Sc1ncn[nH]1)c1ccc(Cl)cc1,0.447 µM (active)
16,O=c1cc(-c2ccccc2)[nH]c2nc(Cl)ccc12,inactive
17,Cc1ccccc1-c1nc(CS(=O)(=O)CC(=O)NC(C)c2ccccc2)c(C)o1 (configuration not stated),inactive
18,COc1ccc(NS(=O)(=O)c2cc(NC(=O)CC(=O)c3ccc([N+](=O)[O-])cc3)ccc2C)cc1,inactive
19,CCOc1ccc(NC(=O)CN(Cc2ccccc2)S(=O)(=O)c2ccc(Cl)cc2)cc1,inactive
20,Cc1csc[n+]1CCC1CCCCC1,inactive
21,COc1ccc(CNC(=O)Cn2nnc(-c3ccc(S(C)(=O)=O)cc3)n2)cc1,inactive
22,O=C(NC(=S)Nc1ncccn1)c1ccccc1Br,inactive
23,COc1ccc(-c2nc(SCC(=O)N3CCCCC3C)n[nH]2)cc1 (configuration not stated),inactive
24,COc1ccc(N2C(=O)/C(=C\c3ccco3)N=C2SCC(N)=O)cc1Cl,inactive
25,Cc1ccc(S(=O)(=O)c2nnn3c2nc(N2CCN(c4ccccc4F)CC2)c2cc(Cl)ccc23)cc1C,inactive

row,SMILES,Potency
1,COc1ccc2cc(-c3[nH]ncc3CNCCn3nc(C)cc3C)ccc2c1,inactive
2,CCC(=O)Nc1nnc(S(=O)(=O)N(CC(C)C)c2ccccc2)s1,inactive
3,COc1ccc(-c2nc(CS(=O)CC(=O)NCc3cccnc3)c(C)o2)cc1OC (configuration not stated),inactive
4,CC1=C/C(=N\OS(=O)(=O)c2ccccc2)C=CC1=O,1.78 µM (active)
5,COc1c(O)ccc2c1CN1CCc3cc4c(cc3C1C2)OCO4 (configuration not stated),50.1 µM (active)
6,CC1=Nc2cc(C(=O)NCc3ccc(C)cc3)ccc2Sc2ccc(Cl)cc21,inactive
7,CCc1ccccc1N1C(=O)C2C3CC(=O)C(c4ccccc43)C2C1=O (configuration not stated),inactive
8,COc1ccc(N2C(=O)CS(=O)(=O)C23C(=O)N(Cc2ccc(C)cc2)c2ccccc23)cc1Cl (configuration not stated),inactive
9,NC(=O)Nc1ccc(/C=C/c2ccnc3ccccc23)cc1,inactive
10,COc1ccc(-c2nc3c(c(SCC(=O)Nc4ccc(C(=O)O)cc4)n2)Cc2ccccc2O3)cc1,inactive
11,Cc1ccccc1CNC(=O)Cn1c(C)c2cnn(-c3ccccc3)c(=O)c2c1C,inactive
12,CCn1cc(C(=O)NCc2ccccc2)c(=O)c2cc(S(=O)(=O)N3CCCCC3)ccc21,inactive
13,CCCCC(O)(CCCC)C(=O)NN(C(=O)CCl)c1ccccc1,10 µM (active)
14,Cc1ccc(C)c(NC(CC(=O)c2ccccc2)C(=O)OCC(=O)c2cccs2)c1 (configuration not stated),44.7 µM (active)
15,COc1ccc(S(=O)(=O)c2c(Nc3cccc(Cl)c3)sc(C(=O)c3ccccc3)c2N)cc1,inactive
16,CCOc1cccc2c1N[C@@H](c1ccc(C(=O)O)cc1)[C@H]1CC=C[C@@H]21,11.2 µM (active)
17,C=Cc1ccc(Cn2c(C(=O)OC)cc3sc(C)cc32)cc1,inactive
18,O=C(CSc1oc(-c2ccc(F)cc2)nc1S(=O)(=O)c1ccc(Br)cc1)NC1CCCCC1,inactive
19,CC(=O)Nc1ccc(N2C(=O)CC(Sc3nccc(C)n3)C2=O)cc1 (configuration not stated),inactive
20,CCS(=O)(=O)c1ncc(N(Cc2ccc(F)cc2)Cc2ccco2)c(C(=O)Nc2cc(C)ccc2C)n1,inactive
21,CCOC(=O)c1c(C)oc2nc(C)nc(N(CC(C)C)CC(C)C)c12,inactive
22,CN(C)c1cc2c(Nc3ccc4c(cnn4Cc4ccccc4)c3)ncnc2cn1,inactive
